# This is one part of a sample in which hits are shown more often than they occur.
# C diff growth = blocks growth of Clostridium difficile. Clostridium difficile clinical isolate growth, OD600, 24 h; active compounds read low. growth activity, negative = inhibition, % at 16 µg/mL (by protocol). actives 0.25% (n = 86,000). AID 1259249;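 active = mean growth activity at or below -80% and every replicate also at or below -80%; inconclusive = mean at or below -80% but some replicate above -80%; inactive = mean growth activity above -80%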;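 also: 0% = DMSO wells and -100% = levofloxacin 16 µg/mL wells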
# T cruzi growth-1 = blocks T. cruzi growth in NIH3T3 culture | T. cruzi beta-gal in NIH3T3, GalScreen luminescence, 90 h | inhibition, % at 8.34 µM | actives 5.9% (n = 77,000) | AID 624255;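 active = mean inhibition above about 93%, with at least 55% of replicates each passing it, limit read from the data, passing the limit was not always enough; inconclusive = only one of those two conditions holds; inactive = neither condition holds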
# T cruzi growth-2 = inhibitors of T. cruzi proliferation. shares compounds with T cruzi growth-1. T. cruzi beta-gal in NIH3T3, GalScreen luminescence, 90 h. inhibition, % at 8.35 µM. actives 72% (n = 5,600);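 active = mean replicate inhibition above about 95% and at least 55% of replicates individually reaching it, limit read from the data; inconclusive = only one of the two criteria is met; inactive = neither criterion is met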
# T cruzi growth-3 = blocks T. cruzi growth in NIH3T3 host cells. inhibition, % at 2.09 µM. AID 651740. shares compounds with T cruzi growth-1. T. cruzi beta-gal in NIH3T3, GalScreen luminescence, 90 h. actives 21% (n = 5,600);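 active = mean inhibition above about 95%, with at least 55% of replicates also reaching it, limit read from the data; inconclusive = meets just one of the two conditions; inactive = meets neither condition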;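 also: plate controls were neutral control median for no effect and positive control median for full effect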
# 3T3 cytotox = cytotoxicity in mouse NIH/3T3 fibroblasts; shares compounds with T cruzi growth-1; NIH/3T3 viability, CellTiter-Glo ATP luminescence, 90 h; cytotoxicity (signal decrease), % at 8.35 µM; actives 14% (n = 5,600); AID 651742;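 active = mean signal decrease across replicates above about 35% based on untreated-well scatter, with enough replicates individually passing, limit read from the data; inconclusive = no rule stated though some were filed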;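 also: 0% = median of neutral control wells and 100% = median of positive control wells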
# 3T3 cytotox 2 = NIH/3T3 (mouse) viability loss; shares compounds with T cruzi growth-1; NIH/3T3 viability, CellTiter-Glo ATP luminescence, 90 h; inhibition, % at 24.9 µM; actives 56% (n = 5,600);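 active = mean loss of cell viability signal at or above a set limit, and enough replicates individually reaching it; inconclusive = meets only the mean limit or only the replicate share; inactive = meets neither condition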;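 also: 0% = median of neutral control wells and 100% = median of positive control wells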
# * hit, by the source's call; ? = inconclusive; / = not tested or not shown.
SMILES,C diff growth,T cruzi growth-1,T cruzi growth-2,T cruzi growth-3,3T3 cytotox,3T3 cytotox 2
Cc1ccc(S(=O)(=O)N2C[C@@H]3N[C@H](C2)[C@@H]3c2ccc(-c3cccc(C)c3)cc2)cc1,1,/,/,/,/,/
COc1ccccc1CNC(=O)C[C@H]1C[C@H]2c3cc(NC(=O)NC4CCCC4)ccc3O[C@H]2[C@H](CO)O1,6,109*,108*,28,-5,9
COCC#Cc1ccc([C@H]2[C@H]3CN(Cc4cncnc4)CCCCN3[C@H]2CO)cc1,-8,78,/,/,/,/
CCNC(=O)Nc1ccc2c(c1)C(=O)N(C)[C@@H]1CC[C@@H](CC(=O)Nc3ccccc3)O[C@H]1CO2,-10,-22,/,/,/,/
COc1ccccc1-c1ccc([C@H]2[C@@H](C#N)N(C(=O)C3CC3)[C@@H]2CO)cc1,8,103*,110*,45,3,35*
CCC(=O)N1C[C@H](C)[C@H](OC)CN(C)C(=O)c2cc(NS(C)(=O)=O)ccc2OC[C@H]1C,-2,-2,/,/,/,/
C[C@H](CO)N1C[C@H](C)[C@H](CN(C)C(=O)Nc2ccc3c(c2)OCO3)Oc2ccc(NC(=O)CCC(F)(F)F)cc2CC1=O,3,-6,/,/,/,/
CCS(=O)(=O)N1CCCCN2[C@H](CO)[C@@H](c3ccc(C#Cc4ccccn4)cc3)[C@@H]2C1,-9,86,/,/,/,/
C[C@@H]1CCCCO[C@@H](CN(C)S(=O)(=O)c2cccs2)[C@@H](C)CN([C@@H](C)CO)C(=O)c2cc(NS(=O)(=O)c3ccc(Cl)cc3)ccc2O1,/,99,/,/,/,/
O=C(Nc1ccc(F)cc1)N1CC(=O)N2[C@H](CO)[C@H](c3ccc(C#CC4CC4)cc3)[C@@H]2C1,-1,/,/,/,/,/
CCCC#Cc1ccc2c(c1)O[C@@H](CN(C)C(=O)c1ccccn1)[C@H](C)CN([C@@H](C)CO)S2(=O)=O,4,34,/,/,/,/
CNC[C@@H]1Oc2cc(-c3ccccc3F)ccc2S(=O)(=O)N([C@H](C)CO)C[C@H]1C,1,/,/,/,/,/
CCC(=O)N1[C@@H](CO)[C@@H](c2ccc(-c3cccnc3)cc2)[C@@H]1CN(CC)C(C)=O,9,98*,-4,18,-3,13
C/C=C/c1cnc2c(c1)C(=O)N([C@@H](C)CO)C[C@@H](C)[C@H](CN(C)C(=O)CN1CCOCC1)O2,3,48,/,/,/,/
C[C@@H]1CN([C@H](C)CO)C(=O)c2cccc(NS(=O)(=O)c3cn(C)cn3)c2O[C@@H]1CN(C)S(C)(=O)=O,/,-10,/,/,/,/
N#C[C@H]1[C@@H](c2ccc(C#Cc3cccc(F)c3)cc2)[C@@H](CO)N1C(=O)C1CCOCC1,15,22,/,/,/,/
C[C@@H]1CN([C@H](C)CO)S(=O)(=O)c2ccc(C#CC3CC3)cc2O[C@H]1CN(C)Cc1ccccc1,6,127*,95*,51,?,105*
C[C@@H]1CN([C@@H](C)CO)S(=O)(=O)c2ccc(C3=CCCC3)cc2O[C@H]1CN(C)Cc1cccc(C(=O)O)c1,0,-67,/,/,/,/
COc1ccc(COCC23N=C4SCCCN4[C@H](c4ccccc4O2)[C@H]3CO[Si](C)(C)C(C)(C)C)cc1,9,/,/,/,/,/
Cc1ccc(S(=O)(=O)N(C)C[C@H]2OCCCC[C@H](C)Oc3ccc(NS(=O)(=O)c4ccccc4)cc3C(=O)N([C@@H](C)CO)C[C@@H]2C)cc1,4,122*,105*,50,3,5
O=C(CN1CCOCC1)N1CC[C@@H]2[C@H]1c1cc(-c3ccccc3)ccc1N[C@@H]2CO,-11,?,98*,14,-17,5
CC(C)C#Cc1cnc2c(c1)C(=O)N([C@H](C)CO)C[C@@H](C)[C@H](CN(C)Cc1cccc(F)c1)O2,-1,-1,/,/,/,/
C[C@@H]1CN([C@@H](C)CO)S(=O)(=O)c2ccc(C#Cc3ccccc3)cc2O[C@H]1CN(C)C(=O)Nc1ccccc1,3,123*,98*,108*,40*,36*
C/C=C/c1ccc([C@@H]2[C@H]3CN(C(=O)Nc4ccc(F)cc4)CCCCN3[C@H]2CO)cc1,31,?,112*,74,33,106*
COc1ccc(C#Cc2ccc3c(c2)O[C@@H](CN(C)C(=O)NC2CCCCC2)[C@H](C)CN([C@H](C)CO)S3(=O)=O)cc1,-7,?,103*,99*,-13,13
SMILES,C diff growth,T cruzi growth-1,T cruzi growth-2,T cruzi growth-3,3T3 cytotox,3T3 cytotox 2
C[C@H]1CCCCO[C@@H](CN(C)CC2CCCCC2)[C@@H](C)CN([C@@H](C)CO)C(=O)c2cc(NC(=O)Nc3ccc(C(F)(F)F)cc3)ccc2O1,-68,86,/,/,/,/
C[C@H](CO)N1C[C@H](C)[C@@H](CN(C)C(=O)c2ccncc2)OCCCC[C@H](C)Oc2ccc(NC(=O)Cc3ccccc3)cc2C1=O,3,13,/,/,/,/
C/C=C/c1ccc([C@@H]2[C@@H](CO)N(C(=O)C3CC3)[C@H]2CN(C)C(=O)CC2CC2)cc1,-5,9,/,/,/,/
COc1ccc(NC(=O)N2CCCCN3[C@H](CO)[C@@H](c4ccc(-c5ccccc5F)cc4)[C@@H]3C2)cc1,33,65,/,/,/,/
C[C@@H]1CCCCO[C@@H](CN(C)S(=O)(=O)c2cccs2)[C@@H](C)CN([C@H](C)CO)C(=O)c2cc(N(C)C)ccc2O1,2,58,/,/,/,/
C/C=C/c1ccc2c(c1)O[C@H](CN(C)C(=O)c1ccc(F)cc1)[C@@H](C)CN([C@H](C)CO)S2(=O)=O,-4,/,/,/,/,/
CCCNC(=O)C[C@H]1C[C@@H]2c3cc(NC(=O)Nc4ccc(OC)cc4)ccc3O[C@@H]2[C@@H](CO)O1,-2,41,/,/,/,/
C[C@@H]1CN([C@@H](C)CO)C(=O)c2ccccc2-c2ccccc2CO[C@@H]1CN(C)Cc1ccncc1,2,?,38,-30,11,?
CN(C)c1ccc2c(c1)[C@H]1C[C@H](CC(=O)NCc3ccc4c(c3)OCO4)O[C@H](CO)[C@H]1O2,/,85,/,/,/,/
C/C=C/c1cnc2c(c1)C(=O)N([C@@H](C)CO)C[C@H](C)[C@H](CN(C)Cc1ccc(F)cc1)O2,5,114*,75,18,23,48*
O=C(N[C@@H]1CC[C@H](CCNC(=O)C2CCCC2)O[C@@H]1CO)c1ccccn1,0,/,/,/,/,/
C[C@H]1CN([C@@H](C)CO)C(=O)c2cc(NS(=O)(=O)c3ccc(F)cc3)ccc2O[C@H]1CN(C)Cc1ccc(Cl)c(Cl)c1,31,63,/,/,/,/
C[C@H](CO)N1C[C@H](C)[C@@H](CN(C)C(=O)Nc2cccc3ccccc23)Oc2c(NS(C)(=O)=O)cccc2C1=O,0,82,/,/,/,/
O=C(Nc1cccc(F)c1)N1CCCCN2[C@H](CO)[C@@H](c3ccc(C#CC4CC4)cc3)[C@@H]2C1,61,110*,106*,104*,23,104*

# Screens: PubChem, Broad Institute
